In PubChem BioAssay (Tox21):
A number with no mark means an inactive call. Results filed as inconclusive are left out. Entries that show only a call come without a potency. The source made the active and inactive calls. Unless noted, calls follow the shape of the dose curve; as a rule, active = well fitted curve in the direction sought with a large enough effect in the repeat runs; inconclusive = weak or mixed curves; inactive = no such curve, though single readings can be large; an effect the other way counts as inactive or inconclusive.

Tests used:
[1] = qHTS assay to identify small molecule agonists of the estrogen receptor alpha (ER-alpha) signaling pathway in the presence of an antagonist - cell viability counter screen (AID 1259386);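 also: cells exposed to compounds for 22 h at 37 °C before the viability read; nearly all actives have a fitted effect of over 30% in size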; also: potency is read from the fitted curve at half-maximal effect
In short: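 VM7Luc4E2 cells (endogenous full-length ER-alpha, 4×ERE-luciferase) were held 5 days in phenol red-free medium with 10% charcoal-stripped FBS, plated, then given 10.0nM ICI-182,780 and compounds at 15 concentrations for 22hr at 37C; viability read by CellTiter-Fluor fluorescence.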

[2] = biological target: Progesterone receptor (Homo sapiens) (UniProt P06401); assay: qHTS assay to identify small molecule agonists of the progesterone receptor (PR) signaling pathway (AID 1346784; calls by dose curve; also: nearly all actives have a fitted effect of over 30% in size)
In short: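 Agonist qHTS: compounds pinned onto 3,000 PR-UAS-bla HEK 293T cells per well in charcoal-stripped serum medium, 16hr at 37C, then beta-lactamase activity measured by LiveBLAzer FRET fluorescence after 2 hours at room temperature.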

[3] = biological target: Progesterone receptor (Homo sapiens) (UniProt P06401); assay: qHTS assay to identify small molecule antagonists of the progesterone receptor (PR) signaling pathway (AID 1346795; active = well fitted inhibition curve with a large enough effect in the signal ratio in the repeat runs, not every such curve was filed as active; the % refers to the signal ratio; also: potency is read from the fitted curve at half-maximal effect)
In short: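 Antagonist mode with agonist R5020 at 1 nM final and 16 hr incubation at 37C. Reporter was beta-lactamase driven by UAS in HEK293T (PR-UAS-bla), 2% charcoal-stripped serum; signal from LiveBLAzer FRET substrate, 2 hr at room temperature.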

[4] = qHTS assay to identify small molecule antagonists of the progesterone receptor (PR) signaling pathway - cell viability counter screen (AID 1346798); also: series mostly up to about 92 µM; nearly all actives have a fitted effect of over 50% in size
In short: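 Cytotoxicity read as CellTiter-Glo luminescence (30 min, room temperature) in the same wells as the beta-lactamase readout. HEK293T PR-UAS-bla cells in charcoal-stripped 2% FBS received compound and R5020, then 16 h at 37C, 5% CO2.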

[5] = qHTS assay to identify small molecule antagonists of the TGF-beta/Smad signaling pathway - cell viability counter screen (AID 1346824); also: nearly all actives have a fitted effect of over 50% in size
In short: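 SBE-bla HEK 293T cells were plated overnight at 37 C, then given compounds in DMSO plus TGF-beta1 (added as 0.25 ng/mL solution) for 5 hr. After the bla read, CellTiter-Glo was added to the same wells and luminescence read after 30 min at room temperature.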

[6] = qHTS assay to identify small molecule agonists of the TGF-beta/Smad signaling pathway - cell viability counter screen (AID 1346829); also: top concentration of the series differs between compounds; nearly all actives have a fitted effect of over 45% in size
In short: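 Luminescence from CellTiter-Glo, read after a 30 min room-temperature incubation, gives cell viability of SBE-bla HEK 293T cells treated 5 hr with compounds at 37 C.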

[7] = qHTS assay to identify small molecule agonists of the TGF-beta/Smad signaling pathway (AID 1346859; active = well fitted activation curve with a large enough effect in the signal ratio in the repeat runs, not every such curve was filed as active; the % refers to the signal ratio; also: series mostly up to about 77 µM)
In short: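 Fluorescence (ex 405 nm; em 460 and 530 nm) was read 2 h after LiveBLAzer FRET substrate at RT. The preceding compound treatment of overnight-plated SBE-bla HEK293T cells lasted 5 h at 37 C.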

[8] = biological target: Thyrotropin-releasing hormone receptor (Homo sapiens) (UniProt P34981); assay: qHTS assay to identify small molecule antagonists of the thyrotropin-releasing hormone receptor (TRHR) signaling pathway (AID 1346877; active = well fitted inhibition curve with a large enough effect in the repeat runs, not every such curve was filed as active; also: series mostly up to about 51 µM)
In short: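 TRHR-expressing HEK293 cells were seeded, cultured 18 h at 37 °C, then loaded with calcium dye for 2 h. Compounds were pre-incubated 5 min at room temperature before 1 nM TRH (final) was added, and kinetic fluorescence was recorded for 3 min.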

[9] = biological target: Thyrotropin-releasing hormone receptor (Homo sapiens) (UniProt P34981); assay: qHTS assay to identify small molecule agonists of the thyrotropin-releasing hormone receptor (TRHR) signaling pathway (AID 1346891; calls by dose curve; also: series mostly up to about 58 µM)
In short: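 Agonist-mode intracellular calcium readout: kinetic fluorescence over 3 min at 1 s intervals after compound addition to TRHR-HEK293 cells (18 h seeded, 2 h dye-loaded at 37 C). Fifteen concentrations, triplicates.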

[10] = Human pregnane X receptor (PXR) small molecule agonists, qHTS cell viability counter screen (AID 1346977); also: nearly all actives have a fitted effect of over 50% in size
In short: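 Same-well viability read: CellTiter-Fluor added after 23 hr compound exposure, fluorescence measured 1 hr later. Cells were PXR-Luc HepG2 seeded at 2,000/well in 5% charcoal-stripped FBS medium, rested 5 hr before dosing at 37 C.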

[11] = Caspase-3/7 induction in HepG2 cells by small molecules, qHTS assay (AID 1346978); also: nearly all actives have a fitted effect of over 15% in size
In short: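 Wild-type HepG2 cells (2,000/well) were settled 5 h at 37 C, 5% CO2, then exposed to compounds in DMSO for 17 h. Caspase-3/7 activity was read by luminescence 30 min after adding Caspase-Glo 3/7 reagent at room temperature.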

[12] = Caspase-3/7 induction in CHO-K1 cells by small molecules, qHTS assay (AID 1346980); also: nearly all actives have a fitted effect of over 15% in size
In short: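 Wild-type cells were seeded at 1,500 per well and settled 5 hr at 37 C, 5% CO2, then exposed to DMSO-dissolved compounds for 17 hr. Caspase-Glo 3/7 reagent was added, and luminescence was read after 30min at room temperature.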

[13] = Caspase-3/7 induction in HepG2 cells by small molecules, qHTS cell viability counter screen (AID 1346981); also: series mostly up to about 92 µM; nearly all actives have a fitted effect of over 30% in size
In short: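 Wild-type HepG2 cells (2,000/well) were allowed to settle for 5 hr at 37 C, 5% CO2, then dosed with compounds in DMSO by pin transfer. After 16 hr at 37 C, CellTiter-Fluor was added and fluorescence read 1 hr later.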

[14] = qHTS assay to identify small molecule agonists of the progesterone receptor (PR) signaling pathway - cell viability counter screen (AID 1346799; calls by dose curve; also: nearly all actives have a fitted effect of over 45% in size)
In short: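 Cytotoxicity measured by CellTiter-Glo luminescence (30 min, RT) in the same wells as the PR beta-lactamase agonist read. Those HEK293T cells had 16 h compound treatment at 37 C in 2% charcoal-stripped FBS medium.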

[15] = Caspase-3/7 induction in CHO-K1 cells by small molecules, qHTS cell viability counter screen (AID 1346979); also: nearly all actives have a fitted effect of over 35% in size; also: potency is read from the fitted curve at half-maximal effect
In short: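 Cytotoxicity counter screen: CellTiter-Fluor added to compound-treated wild-type CHO-K1 cells at 16 h (37C, 5% CO2), fluorescence measured 1 h later; same wells as caspase-3/7 measurement.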

[16] = biological target: Nuclear receptor subfamily 1 group I member 2 (Homo sapiens) (UniProt O75469); assay: Human pregnane X receptor (PXR) small molecule agonists, qHTS assay (AID 1346982); also: nearly all actives have a fitted effect of over 35% in size; also: potency is read from the fitted curve at half-maximal effect
In short: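 PXR-Luc HepG2 cells (CYP3A4 promoter-driven luciferase) were seeded in medium with 5% charcoal-stripped FBS, left 5 hr at 37 C, then exposed to compounds in DMSO for 24 hr. Luminescence was read after ONE-Glo addition.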

[17] = biological target: Nuclear receptor subfamily 1 group I member 2 (Rattus norvegicus) (UniProt Q9R1A7); assay: Rat pregnane X receptor (rPXR) activation by small molecules, qHTS assay (AID 1346983); details: rPXR luciferase reporter cells, One-Glo luminescence, 24 h; max activation: stronger effect = higher value; also: nearly all actives have a fitted effect of over 20% in size
In short: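 Cell-based rPXR luciferase reporter assay, 2,000 cells per well, rested 5hr at 37 C before compound addition in DMSO, then 24 hr at 37 C. One-Glo reagent was added and luminescence read after 30 min at room temperature.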

[18] = biological target: Nuclear receptor subfamily 1 group I member 2 (Homo sapiens) (UniProt O75469); assay: CYP3A4 induction through human pregnane X receptor (PXR) by small molecules, qHTS assay (AID 1346984); also: nearly all actives have a fitted effect of over 40% in size; also: potency is read from the fitted curve at half-maximal effect
In short: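 DPX-2 cells (HepG2 co-transfected with PXR and CYP3A4 promoter-luciferase) treated with compounds 24 h at 37C; luciferin-IPA CYP3A4 substrate 3uM final added for 3 h, then One-Glo; luminescence read. qHTS format.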

[19] = biological target: Nuclear receptor subfamily 1 group I member 2 (Homo sapiens) (UniProt O75469); assay: Human pregnane X receptor (PXR) activation by small molecules, qHTS assay (AID 1346985); also: nearly all actives have a fitted effect of over 40% in size
In short: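 DPX-2 cells (HepG2 co-transfected with a PXR response element and a CYP3A4-promoter luciferase construct) were seeded at 2,000 per well, rested 5 hr at 37C, then exposed to DMSO-dissolved compounds for 24 hr. Activation was read as luciferase luminescence.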

Chain of Nuclear receptor subfamily 1 group I member 2 (Rattus norvegicus) (Q9R1A7 whole entry, looked up): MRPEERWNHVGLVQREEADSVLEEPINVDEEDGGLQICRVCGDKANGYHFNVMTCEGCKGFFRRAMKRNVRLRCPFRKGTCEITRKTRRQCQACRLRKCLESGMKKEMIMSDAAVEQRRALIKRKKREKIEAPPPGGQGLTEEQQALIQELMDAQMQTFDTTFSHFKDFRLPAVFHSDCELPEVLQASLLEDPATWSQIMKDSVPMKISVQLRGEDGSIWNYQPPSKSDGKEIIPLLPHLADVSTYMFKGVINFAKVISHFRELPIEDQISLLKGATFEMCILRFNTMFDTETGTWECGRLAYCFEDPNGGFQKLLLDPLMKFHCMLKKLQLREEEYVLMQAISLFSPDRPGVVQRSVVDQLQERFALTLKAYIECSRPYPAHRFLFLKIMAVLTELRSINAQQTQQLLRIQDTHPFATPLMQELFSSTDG
Chain of Thyrotropin-releasing hormone receptor (Homo sapiens) (P34981 whole entry, looked up): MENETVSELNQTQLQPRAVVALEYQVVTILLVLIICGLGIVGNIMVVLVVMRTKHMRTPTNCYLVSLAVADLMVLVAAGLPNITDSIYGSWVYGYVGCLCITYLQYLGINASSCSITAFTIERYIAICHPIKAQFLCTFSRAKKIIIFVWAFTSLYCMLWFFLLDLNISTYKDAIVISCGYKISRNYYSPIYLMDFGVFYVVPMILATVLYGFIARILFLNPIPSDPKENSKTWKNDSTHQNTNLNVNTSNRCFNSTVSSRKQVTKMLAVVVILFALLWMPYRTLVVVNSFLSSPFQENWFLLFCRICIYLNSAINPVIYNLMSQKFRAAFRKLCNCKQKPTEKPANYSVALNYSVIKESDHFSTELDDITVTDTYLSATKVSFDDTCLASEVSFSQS
Chain of Progesterone receptor (Homo sapiens) (P06401 whole entry, looked up): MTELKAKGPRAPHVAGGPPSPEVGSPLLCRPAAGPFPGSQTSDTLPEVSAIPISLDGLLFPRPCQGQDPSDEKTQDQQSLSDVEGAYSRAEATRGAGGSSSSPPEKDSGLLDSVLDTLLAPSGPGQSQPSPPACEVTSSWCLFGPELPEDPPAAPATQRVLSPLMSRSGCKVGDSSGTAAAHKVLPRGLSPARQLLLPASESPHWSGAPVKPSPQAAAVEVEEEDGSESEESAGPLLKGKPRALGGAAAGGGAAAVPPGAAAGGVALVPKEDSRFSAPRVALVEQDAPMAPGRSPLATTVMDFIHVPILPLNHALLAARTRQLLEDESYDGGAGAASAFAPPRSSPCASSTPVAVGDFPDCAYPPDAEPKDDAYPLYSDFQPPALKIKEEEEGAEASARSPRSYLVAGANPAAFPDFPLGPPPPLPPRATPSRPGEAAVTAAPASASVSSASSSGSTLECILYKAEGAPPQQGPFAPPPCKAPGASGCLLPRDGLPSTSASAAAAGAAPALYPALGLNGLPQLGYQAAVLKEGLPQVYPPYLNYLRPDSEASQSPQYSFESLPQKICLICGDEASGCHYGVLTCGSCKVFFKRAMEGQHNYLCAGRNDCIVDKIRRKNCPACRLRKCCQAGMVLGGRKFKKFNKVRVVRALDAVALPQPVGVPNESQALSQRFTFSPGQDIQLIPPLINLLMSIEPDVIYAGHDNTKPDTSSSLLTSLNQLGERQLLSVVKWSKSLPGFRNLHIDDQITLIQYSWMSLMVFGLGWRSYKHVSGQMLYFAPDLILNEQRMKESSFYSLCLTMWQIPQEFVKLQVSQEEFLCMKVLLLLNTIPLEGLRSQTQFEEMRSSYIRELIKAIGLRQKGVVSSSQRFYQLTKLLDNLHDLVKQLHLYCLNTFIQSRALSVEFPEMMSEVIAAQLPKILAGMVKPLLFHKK
Chain of Nuclear receptor subfamily 1 group I member 2 (Homo sapiens) (O75469 whole entry, looked up): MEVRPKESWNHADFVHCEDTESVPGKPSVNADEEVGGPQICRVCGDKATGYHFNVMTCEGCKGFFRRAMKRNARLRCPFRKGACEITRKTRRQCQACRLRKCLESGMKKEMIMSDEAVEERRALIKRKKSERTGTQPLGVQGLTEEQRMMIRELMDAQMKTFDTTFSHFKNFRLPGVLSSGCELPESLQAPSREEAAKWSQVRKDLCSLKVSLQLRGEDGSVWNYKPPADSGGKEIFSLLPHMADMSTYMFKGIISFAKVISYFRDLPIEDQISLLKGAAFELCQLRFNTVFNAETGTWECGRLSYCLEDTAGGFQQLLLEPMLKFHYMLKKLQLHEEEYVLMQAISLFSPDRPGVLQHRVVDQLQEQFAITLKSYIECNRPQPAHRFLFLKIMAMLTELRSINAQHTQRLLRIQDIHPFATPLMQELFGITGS

Row | SMILES | Potency [1] | Potency [2] | Potency [3] | Potency [4] | outcome [5] | outcome [6] | outcome [7] | outcome [8] | outcome [9] | Potency [10] | Potency [11] | Potency [12] | Potency [13] | Potency [14] | Potency [15] | Potency [16] | max activation [17] [%] | Potency [18] | Potency [19]
1 | C(/C=C/C=C/Nc1ccccc1)=Nc1ccccc1 | inactive | inactive | inactive | inactive | inactive | inactive | inactive | inactive | inactive | inactive | inactive | inactive | inactive |  |  |  |  |  | 
2 | C=CCCC | inactive | inactive | inactive |  | inactive | inactive | inactive | inactive | inactive | inactive | inactive | inactive | inactive | inactive | inactive | inactive |  |  | 
3 | COC(=O)Cc1cccc2ccccc12 | inactive | inactive | inactive |  | inactive | inactive | inactive |  |  |  | inactive | inactive |  | inactive | inactive | inactive |  |  | 
4 | Nc1ccc(-c2ccc(F)cc2)cc1 | inactive | inactive | 6.11 µM (active) | inactive | inactive |  | inactive | inactive | inactive | inactive | inactive | inactive | inactive | inactive | inactive | 30.6 µM (active) |  |  | 
5 | C=CC(C)(O)CC/C=C(/C)CCC=C(C)C (stereo not drawn) | inactive | inactive | inactive | inactive | inactive | inactive |  |  | inactive | inactive | inactive |  | inactive | inactive | inactive | 54.5 µM (active) |  |  | 
6 | CCOCCn1c(N2CCCN(C)CC2)nc2ccccc21 | inactive | inactive | inactive | inactive |  | inactive |  | inactive | inactive | inactive | inactive | inactive | inactive | inactive | inactive |  | 4.1 |  | 
7 | CC(C(=O)O)c1ccc(/C=C2\CCCCC2=O)cc1 (stereo not drawn) | inactive | inactive | inactive | inactive |  |  |  |  |  | inactive | inactive | inactive | inactive | inactive | inactive |  |  |  | 
8 | Clc1cccc(C(c2ccc3nc[nH]c3c2)n2ccnc2)c1 (stereo not drawn) | inactive | inactive | inactive | inactive | inactive | inactive | inactive |  | inactive | inactive |  | inactive | inactive | inactive | inactive | inactive |  | inactive | 
9 | CNc1ccccc1 | inactive | inactive | inactive | inactive | inactive | inactive | inactive |  |  | inactive | inactive |  | inactive | inactive | inactive | inactive |  |  | 
10 | O=C1c2ccccc2C(=O)c2c1ccc(O)c2O | 26.6 µM (active) | inactive | inactive | inactive | inactive | inactive | inactive |  |  |  | inactive | inactive |  |  | 23.7 µM (active) | inactive | 0.447 | 14.1 µM (active) | inactive
11 | O=C(OCCCCCOC(=O)c1ccccc1)c1ccccc1 | inactive | inactive | inactive |  | inactive | inactive | inactive | inactive | inactive | inactive | inactive | inactive | inactive | inactive | inactive | inactive |  |  | 
12 | CCc1c(C)[nH]c2c1C(=O)C(CN1CCOCC1)CC2 (stereo not drawn) | inactive | inactive | inactive |  | inactive | inactive | inactive | inactive | inactive | inactive | inactive | inactive | inactive | inactive | inactive |  | -1.99 |  | 
13 | CCCCCCCCS | inactive | inactive | inactive | inactive | inactive | inactive | inactive |  |  | inactive | inactive | inactive | inactive | inactive | inactive | inactive |  |  | 
14 | O=C(O)c1ccccc1-n1cc(C(=O)O)c(=O)c2cc(Nc3c(F)cc(F)cc3Cl)c(Cl)cc21 | inactive | inactive | inactive | inactive |  |  | inactive |  |  | inactive | inactive | inactive | inactive |  | inactive | inactive |  |  | 
15 | CC1=C(C)C(=O)C(C(CCCCCC(=O)O)c2ccccc2)=C(C)C1=O (stereo not drawn) | inactive | inactive | inactive | inactive | inactive | inactive |  | inactive | inactive | inactive | inactive | inactive | inactive | inactive | 26.6 µM (active) | inactive | -6.02 | 10 µM (active) | inactive
16 | COc1cccc([C@H](O)C2CCN(CCc3ccc(F)cc3)CC2)c1OC | inactive | inactive | inactive |  | inactive | inactive | inactive |  | inactive |  | inactive | inactive | inactive | inactive | inactive | inactive |  |  | 
17 | Cc1c(Cl)cccc1[N+](=O)[O-] | inactive | inactive | inactive | inactive |  | inactive | inactive | inactive | inactive | inactive | inactive | inactive | inactive | inactive | inactive | inactive |  |  | 
18 | CCCC1CCOC(C)S1 (stereo not drawn) | inactive | inactive | inactive | inactive |  | inactive |  | inactive | inactive | inactive | inactive | inactive | inactive | inactive | inactive | inactive |  |  | 
